In PubChem BioAssay (NCATS) one finds Potency and outcome data, which are given here for 15 compounds.

The structures appear in SMILES notation. Inconclusive results are not listed. The source made the active and inactive calls. The call rests on the fitted dose curve; in most records, active means well fitted inhibition curve with a large enough effect; inconclusive means small, poorly fitted or top-dose-only effect; inactive means flat fitted curve, though single readings scatter.

What all share (experiment): qHTS profiling for inhibitors of Plasmodium falciparum proliferation (AID 504749); further: nearly all actives have a fitted effect of over 60% in size
What all share (settings): P. falciparum in erythrocytes, SYBR Green DNA, 72 h; series mostly up to 28.7 µM
(In general: Quantitative high-throughput screening tests each substance at several concentrations.)

Experiment [1] deals with CP238. Put shortly:
(§1)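 SYBR Green fluorescence (ex 485 nm, em 535 nm) reports parasite DNA after 72 h compound exposure of infected red cells at 0.3% parasitemia, 2.5% hematocrit; signal normalized to 0.29 uM artemisinin and vehicle wells.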

In experiment [2] the test system is CP247. In outline: as §1
In experiment [3] the test system is CP250. Put shortly: as §1
Experiment [4] deals with CP256. In outline:
as §1

In experiment [5] the test system is CP260. Put shortly:
as §1

Experiment [6] deals with CP262. Put shortly: as §1
Experiment [7] has as its system CP265. In outline:
as §1

Experiment [8] deals with CP266. In outline: as §1
The subject of experiment [9] is CP268. Put shortly:
as §1

Experiment [10] deals with CP269. Put shortly:
as §1

The subject of experiment [11] is CP286. Put shortly:
as §1

The test system of experiment [12] is CP291. Put shortly: as §1
Experiment [13] concerns CP297. Put shortly: as §1
The test system of experiment [14] is CP305. Put shortly: as §1
The test system of experiment [15] is CP315. In outline:
as §1

Experiment [16] deals with CP325. Put shortly:
as §1

In experiment [17] the test system is CP329. Put shortly:
as §1

For experiment [18], the system named is CP217. In outline:
as §1

Experiment [19] has as its system CP252. Put shortly:
as §1

Experiment [20] has as its system CP237. Put shortly: as §1
Potency means the concentration at half of the fitted maximal effect.

In the case of `CCCCCC(C)N` (stereo not given), the Potency result in experiment [1], in [2], in [3], in experiment [7], in experiment [9] and in experiment [14] was “inactive” throughout. The compound was classed as inactive in [4], in experiment [6], in experiment [8], in [10], in experiment [12] and in experiment [13]. Moreover, the call in experiment [15], in experiment [16] and in [17] was inactive. Also, the Potency in [5] is 10000 nM (active); in [11], 8910 nM (active).

As to `CC1CCN(CCCC(=O)c2ccc(F)cc2)CC1`, the compound was classed as inactive in experiment [18], in experiment [19], in experiment [4], in experiment [8], in experiment [10] and in experiment [12]. In addition, the compound was called inactive in experiment [13], in [15], in experiment [16] and in experiment [17]. The Potency entry in experiment [1], in experiment [2], in [3], in experiment [5], in [7] and in experiment [9] was “inactive” throughout. Moreover, the Potency result in [11] and in experiment [14] was “inactive” throughout.

As to `Nc1ncnc(Nc2ccccc2)n1`, the compound was called inactive in experiment [18], in experiment [19], in experiment [4], in experiment [8], in experiment [10] and in [12]. Besides, the result in experiment [13], in [15], in experiment [16] and in [17] was inactive. For the same compound, the Potency entry in [20], in [1], in [2], in [5], in experiment [7] and in experiment [9] was “inactive” each time. Also, the Potency result in [11] and in experiment [14] was “inactive” each time.

Regarding `CC(CN(C)C)C(C)(O)Cc1ccc(Cl)cc1` (stereo not given), the compound was classed as inactive in experiment [18], in [19], in [6], in experiment [8], in experiment [10] and in [15]. Moreover, in [20], the Potency is 2510 nM (active). In addition, the Potency result in [2] was “inactive”.

Regarding `Nc1c2c(nc3c1CCC3)CCCC2`, the Potency in experiment [11] was 11200 nM (active); in experiment [14] it was 15100 nM (active).

For `COc1ccc(C(=O)N2CCN(CC(=O)N3CCOCC3)CC2)cc1`, the compound was classed as inactive in [18], in experiment [19], in experiment [4], in experiment [6], in [8] and in [10]. Also, the call in [12], in experiment [13], in experiment [15], in experiment [16] and in experiment [17] was inactive. For the same compound, the Potency entry in experiment [20], in experiment [1], in experiment [2], in experiment [5], in [7] and in [9] was “inactive” each time. For the same compound, the Potency entry in experiment [11] and in [14] was “inactive” throughout.

Regarding `Cc1cc(-n2nc3ccc(Cl)cc3n2)c(O)c(C(C)(C)C)c1`, the Potency result in experiment [20], in experiment [5], in [9], in experiment [11] and in experiment [14] was “inactive” each time. The call in experiment [6], in experiment [8], in experiment [10], in experiment [12], in experiment [13] and in experiment [15] was inactive. Further, the call in experiment [16] and in [17] was inactive.

For `CCCNC(C)(C)COC(=O)c1ccccc1`, the compound was called inactive in experiment [18], in experiment [19], in experiment [4], in experiment [6], in experiment [8] and in [10]. Moreover, the call in experiment [12], in experiment [13], in [15], in experiment [16] and in experiment [17] was inactive. Also, the Potency entry in experiment [1], in experiment [2], in [3], in experiment [5], in experiment [7] and in [9] was “inactive” in each case. In addition, the Potency result in experiment [11] and in [14] was “inactive” throughout.

`O=C(O)CCCc1ccccc1`: the compound was called inactive in [18], in experiment [19], in experiment [4], in experiment [6], in experiment [10] and in experiment [12]. In addition, the compound was classed as inactive in experiment [13], in experiment [15], in experiment [16] and in experiment [17]. Moreover, the Potency result in experiment [20], in experiment [1], in [2], in experiment [3], in [7] and in [9] was “inactive” in each case. For the same compound, the Potency result in experiment [11] and in experiment [14] was “inactive” each time.

Take `CCN1CC(CCN2CCOCC2)C(c2ccccc2)(c2ccccc2)C1=O` (stereo not given): the result in [18], in experiment [19], in [4], in [6], in [8] and in [10] was inactive. Also, the compound was called inactive in experiment [12], in experiment [15], in [16] and in [17]. In addition, the Potency result in experiment [1], in [2], in [3], in experiment [5], in [9] and in experiment [11] was “inactive” each time. For the same compound, the Potency entry in experiment [14] was “inactive”.

For the compound `CC(=O)N[C@@H](Cc1ccc(O)cc1)C(=O)O`, the call in experiment [18], in [19], in [6], in experiment [8], in experiment [10] and in [12] was inactive. Moreover, the compound was classed as inactive in experiment [13], in [15], in experiment [16] and in [17]. Besides, the Potency entry in experiment [20], in experiment [1], in [2], in experiment [3], in experiment [5] and in experiment [7] was “inactive” each time. The Potency entry in experiment [9], in experiment [11] and in experiment [14] was “inactive” in each case.

`CCCCCCCCCCOc1cc2c(=O)c(C(=O)OCC)c[nH]c2cc1OCC`: the outcome in [18] and in experiment [15] was inactive. In addition, the Potency was 3.5 nM (active) in experiment [20]; 2.8 nM (active) in experiment [1]; 0.3 nM (active) in experiment [2]; 0.0708 nM (active) in experiment [3]; 3.5 nM (active) in [5]; 2.4 nM (active) in experiment [9]. The Potency in experiment [11] is 3.5 nM (active); in [14] it was 2.1 nM (active).

For the compound `CC(=O)N(CC(O)CO)c1c(I)c(C(=O)NCC(O)CO)c(I)c(C(=O)NCC(O)CO)c1I` (stereo not given), the call in experiment [18], in experiment [19], in experiment [4], in experiment [6], in experiment [8] and in experiment [10] was inactive. Also, the compound was classed as inactive in experiment [12], in experiment [13], in [15], in [16] and in experiment [17]. Further, the Potency entry in experiment [20], in experiment [1], in experiment [2], in experiment [3], in experiment [9] and in [11] was “inactive” each time. The Potency result in [14] was “inactive”.

Take `Cc1cc(OI)c(C(C)C)cc1-c1cc(C(C)C)c(OI)cc1C`: the Potency result in experiment [20], in experiment [3], in experiment [11] and in experiment [14] was “inactive” each time. Further, the compound was classed as inactive in experiment [4], in experiment [6], in experiment [8], in [15] and in experiment [17].

Turning to `C[C@H]1COc2c(C3(N)CC3)c(F)cc3c(=O)c(C(=O)O)cn1c23`, the result in [18], in experiment [19], in [4], in experiment [6], in experiment [8] and in experiment [10] was inactive. In addition, the compound was called inactive in [15], in [16] and in experiment [17]. Further, the Potency result in experiment [20], in experiment [1], in experiment [3], in experiment [7], in [11] and in [14] was “inactive” each time.
